# POLI inh: inhibitors of human DNA polymerase iota; Q9UNA4; Pol iota fluorescent replication assay, 10 min; Potency, µM (highest dose often 115 µM), without a hit: top-dose activity, negative = inhibition, actives largely listed as inhibitors; 1% of 390,000 active; AID 588590
#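 Pol iota at 10 nM preincubated 15 min with compounds at room temperature; reaction started with fluorescent substrate, 50 nM final. Fluorescence read kinetically at 0 and 10 min; buffer-only wells as negative control.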
# POLK inh: DNA polymerase kappa (human) inhibition; Q9UBT6; purified Pol kappa, fluorescent DNA synthesis assay, 10 min; Potency, µM (doses to about 107 µM), inactives show at the highest dose activity, negative = inhibition, most hits filed as inhibitors; 0.53% of 400,000 active; AID 588579; further: on the % scale 0 is the no-effect control and ±100 the full control effect
#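 Kinetic fluorescence screen: compound preincubated 15 min RT with 10 nM enzyme; 50 nM substrate (final) initiates; reads at 0/10 min.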
# FEN1 inh: inhibitors of human flap endonuclease 1 | P39748 | Recombinant FEN1 flap cleavage, fluorescence, 15 min | Potency, µM (doses to about 114 µM), for inactives: top-dose activity change, negative = inhibition, hits mostly inhibitors | 0.35% of 390,000 active | AID 588795; further: on the % scale 0 is the no-effect control and ±100 the full control effect; nearly all actives have a fitted effect of over 65% in size
#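 Compounds are tested as a concentration series against 10 nM FEN1; after a 15 min room-temperature preincubation, 50 nM substrate starts cleavage, with plate reads at 0 and 15 min. Normalized responses are fitted by a Hill equation.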
# Pol eta inh: blocks human DNA polymerase eta activity; Q9Y253; recombinant Pol eta, fluorescent DNA replication assay; Potency, µM (titrated, usually from 114 µM), for the others: top-dose activity change, negative = inhibition, actives largely listed as inhibitors; 1.2% of 390,000 active; AID 588591; further: on the % scale 0 is the no-effect control and ±100 the full control effect
#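 Pol eta (10 nM) was preincubated with compounds for 15 min at room temperature, after which fluorescent replication substrate (50 nM final) was added to start the reaction. Fluorescence was read kinetically at 0 and 10 min.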
# WRN helicase inh: WRN helicase (human) inhibition | Q14191 | WRN helicase unwinding, fluorescent forked duplex, kinetic | Potency, µM (doses to about 114 µM), without a hit: top-dose activity change, negative = inhibition, most hits filed as inhibitors | 0.46% of 360,000 active; further: on the % scale 0 is the no-effect control and ±100 the full control effect; nearly all actives have a fitted effect of over 55% in size
# Target sequence (Q14191 whole entry, looked up): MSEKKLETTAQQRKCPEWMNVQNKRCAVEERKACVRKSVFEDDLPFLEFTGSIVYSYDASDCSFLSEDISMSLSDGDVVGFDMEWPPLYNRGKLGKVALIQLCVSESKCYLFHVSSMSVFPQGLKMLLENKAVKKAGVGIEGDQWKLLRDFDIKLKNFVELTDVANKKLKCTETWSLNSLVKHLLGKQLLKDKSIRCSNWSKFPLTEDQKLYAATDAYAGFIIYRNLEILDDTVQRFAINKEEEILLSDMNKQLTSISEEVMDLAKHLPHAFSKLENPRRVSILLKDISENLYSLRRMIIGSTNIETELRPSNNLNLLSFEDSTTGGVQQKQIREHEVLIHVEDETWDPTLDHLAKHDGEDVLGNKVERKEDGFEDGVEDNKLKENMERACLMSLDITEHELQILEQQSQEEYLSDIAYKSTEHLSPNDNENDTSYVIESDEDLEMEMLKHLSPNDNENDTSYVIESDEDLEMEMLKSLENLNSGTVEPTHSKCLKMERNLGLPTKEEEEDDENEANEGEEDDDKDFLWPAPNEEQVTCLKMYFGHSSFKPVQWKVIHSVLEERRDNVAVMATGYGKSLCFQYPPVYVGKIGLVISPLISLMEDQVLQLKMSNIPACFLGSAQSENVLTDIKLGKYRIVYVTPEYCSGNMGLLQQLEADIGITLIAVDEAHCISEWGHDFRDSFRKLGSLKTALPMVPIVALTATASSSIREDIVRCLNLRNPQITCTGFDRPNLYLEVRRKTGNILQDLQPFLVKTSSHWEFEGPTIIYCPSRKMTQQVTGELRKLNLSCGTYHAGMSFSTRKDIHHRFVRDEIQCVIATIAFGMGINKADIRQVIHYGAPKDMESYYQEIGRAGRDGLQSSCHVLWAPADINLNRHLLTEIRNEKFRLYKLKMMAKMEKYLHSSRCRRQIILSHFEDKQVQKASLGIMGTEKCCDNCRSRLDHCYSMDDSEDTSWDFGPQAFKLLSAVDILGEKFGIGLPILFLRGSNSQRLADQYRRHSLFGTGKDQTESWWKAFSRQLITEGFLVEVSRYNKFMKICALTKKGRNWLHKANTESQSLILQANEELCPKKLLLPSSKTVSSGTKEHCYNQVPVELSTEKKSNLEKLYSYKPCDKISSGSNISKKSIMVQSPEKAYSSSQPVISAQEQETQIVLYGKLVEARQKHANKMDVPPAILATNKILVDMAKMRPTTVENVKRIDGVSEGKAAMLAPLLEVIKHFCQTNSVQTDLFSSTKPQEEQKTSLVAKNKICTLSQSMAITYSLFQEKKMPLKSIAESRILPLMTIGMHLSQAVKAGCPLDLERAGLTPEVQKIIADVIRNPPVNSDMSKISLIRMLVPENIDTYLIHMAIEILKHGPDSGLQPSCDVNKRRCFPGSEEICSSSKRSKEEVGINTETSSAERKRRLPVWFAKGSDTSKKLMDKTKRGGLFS
#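 Primary qHTS, 1536-well format. 20 nM WRN + compound, 15 min RT; start with 100 nM forked fluorophore/quencher duplex, 2 mM ATP (final); kinetic read ex 525/em 598 nm.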
# Pol beta inh: blocks human DNA polymerase beta activity | P06746 | Pol beta primer extension/strand displacement, fluorescence kinetic | Potency, µM (highest dose often 114 µM), inactives show at the top dose activity change, negative = inhibition, usual class: inhibitors | 1.3% of 340,000 active | AID 485314; further: on the % scale 0 is the no-effect control and ±100 the full control effect
#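 Human Pol beta at 10 nM; strand-displacement substrate 50 nM final. Compound exposure 15 min at room temperature before start, reaction 10 min at room temperature.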
# Starred values were filed as active, the others as inactive; ? = inconclusive; . = no result shown; ! = a repeat was not active; [ ] = another dose, or the depositor's remark. An excerpt weighted towards active compounds, which were near 2.4% of everything screened. The call rests on the fitted dose curve; in most records, active means well fitted curve in the direction sought with a large enough effect; inconclusive means small, poorly fitted or top-dose-only effect, or another doubt; inactive means no such curve, though single readings can be large; an effect the other way counts as inactive or inconclusive. Potency means the concentration at half of the fitted maximal effect.
SMILES,POLI inh,POLK inh,FEN1 inh,Pol eta inh,WRN helicase inh,Pol beta inh
CCCCNc1nc(=S)[nH]c2cc(OC)c(OC)cc12,5%,-3%,-21%,-5%,-24%,89µM*
CCN(CC)C(=O)CC(c1ccc(OC)cc1)c1c(OC)cc(OC)c2ccc(=O)oc12 (stereo unspecified),79µM*,?,1%,?,-12%,?
O=C(N=NC(=O)c1ccco1)c1ccc2c(O)n(N3C(=O)c4ccccc4C3=O)c(O)c2c1,-13%,-15%,-9%,?,-11%,45µM*
COc1ccc([C@H]2CC(=O)C=C(c3ccc(SC)cc3)C2)cc1,89µM*,9%,2%,-14%,-2%,.
Cc1cc(C(=O)Nc2ccc(Cl)cc2)c(C)n1-c1ccccc1,136%,-10%,-6%,-25%,-21%,0%
Cc1cc2nc(-c3ccc(SCC(=O)N4CCN(C(=O)c5ccco5)CC4)nc3)[nH]c2cc1C,?,?,1%,79µM*,?,35µM*
Cc1ccc(NC(=O)c2ccc3c(c2)NC(=O)c2ccccc2S3)c(Cl)c1,79µM*,9%,5%,-25%,.,?
Cc1ccc(-n2nc3c(N4CCC(C(=O)NCc5ccccc5C)CC4)nnc(C)c3c2C)cc1,?,2%,9%,50µM*,-15%[11.6 µM],89µM*
CCCCCCCCCC[n+]1cccc2cc(Cl)ccc21,10%,5%,2%,.,.,.
CCC(Oc1ccccc1)C(=O)Nc1ccc(OCc2cc(=O)n3ccc(C)cc3n2)cc1 (stereo unspecified),-2%,-6%[60.1 µM],3%,-2%,.,14%
O=C(Oc1coc(CSc2nnc(NC(=O)C3CC3)s2)cc1=O)c1c(F)cccc1F,?,-43%,-20%,?,-17%,20µM*
COc1cc(OC)cc(C(=O)N2CCN(C(=O)COc3ccc4ccccc4c3)CC2)c1,71µM*,-7%,7%,-10%,-7%[57.1 µM],13%
Cc1nc2cccnc2n1-c1cccc(C(=O)NCc2cccc(Cl)c2)c1,-1%,-14%,-17%,-8%,.,58%
O=C(NCc1ccccc1)c1cccc(Br)n1,79µM*,-4%,-13%,-3%,-2%[11.6 µM],2%
COC(=O)c1ccc2c(c1)SC1=C(CCCC1=O)N2,-23%,-17%,-9%,-15%,79µM*,0%
COc1cc(/C=N/n2nnnc2N)ccc1OCc1c(C)no[n+]1[O-],14%,-8%,-14%,-4%,-3%,-1%
COc1cccc(/C=N/NC(=O)c2ccc(COc3ccc(Cl)cc3Cl)o2)c1,6%,-3%,1%,-2%,-3%,8%
Cc1ccc(/C=C2\SC(=S)N(CC3CCCO3)C2=O)o1 (stereo unspecified),?,?,-20%,?,-1%[11.6 µM],20µM*
N=c1oc2c3c4c(cc2cc1C(=O)Nc1ccccc1)CCCN4CCC3,62%,-13%,-1%,-12%,56µM*,12%
CN(C)c1ccc(C(CNS(=O)(=O)c2ccc(F)cc2)N2CCCC2)cc1 (stereo unspecified),13%,-1%[60.1 µM],4%,-11%,.,6%
Brc1cccc[n+]1CCC[n+]1ccccc1Br,?,-19%,79µM*,.,.,.
Cn1cc(-c2cc3n(n2)CCC(=O)N3CC(=O)NCc2ccccc2)c2ccccc21,-6%,-5%[60.1 µM],-14%,0%,.,-15%
CCOC(=O)Cn1c(=O)oc2cc(S(=O)(=O)N3CCN(c4ccc(Cl)cc4)CC3)ccc21,5%,-15%,-6%,-19%,.,-24%
O=C(O)c1cccnc1SCC(=O)N1CCCc2ccccc21,?,-38%,-14%,20µM*,-6%[11.6 µM],?
CCOC(=O)C1=C(OCc2ccc(Cl)cc2)C2C=C(C)C=CC2N=C1 (stereo unspecified),-12%,-5%,-3%,-4%,-21%,45µM*
SMILES,POLI inh,POLK inh,FEN1 inh,Pol eta inh,WRN helicase inh,Pol beta inh
NC(=O)c1ccsc1NC(=O)COC(=O)c1ccccc1F,79µM*,-3%,10%,-7%,6%,.
COc1ccc(Cl)cc1NC(=O)c1c(NCc2ccc(C)o2)sc2c1CCC(C)C2 (stereo unspecified),5%,-13%[60.1 µM],-9%,-11%,.,1%
C=CCOC(=O)C(=O)/C=C/c1ccc2c(c1)Cc1ccccc1-2,13µM*,-6%,-7%,3%,-22%,8%
COc1cc(/C=C/c2cccc[n+]2C)ccc1OCC(=O)Nc1ccccc1C,10%,6%,1%,0%,-1%,-22%
COc1cccc(/C=N/NC(=O)c2ccc(N3CCCC3=O)cc2)c1,?,?,-11%,-3%,-4%[57.1 µM],25µM*
Cc1ccc(C)c(NC(=O)CN2CCN(C3CCCCC3)C(=O)C2=O)c1,-7%,-1%[60.1 µM],0%,-9%,.,-5%
COc1cccc2c1C(=O)c1c(O)c3c(c(O)c1C2=O)C[C@@](O)(C(=O)CO)C[C@@H]3O[C@H]1C[C@H](N)[C@H](O)[C@H](C)O1,-10%,27µM*!,-9%,45µM*,56µM*,8.9µM*
Cc1cccc(N2CCN(C(=O)Cn3nc(C)c4sc5ccccc5c4c3=O)CC2)c1C,-16%,3%,14%,14%,.,-18%
C[C@@H]1C(=O)N(S(=O)(=O)c2ccccc2[N+](=O)[O-])[C@H]1c1ccc(-c2ccccc2)cc1,-29%,-4%,0%,.,.,.
CCCCCCCCCCCCCCCCOC[C@H](COP(=O)([O-])OCC[N+](C)(C)C)OC(=O)NC,.,-4%[19.4 µM],.,.,.,.
COC(=O)C1=C(C)N(CCCC(=O)O)C(=O)NC1c1ccc(C#N)cc1 (stereo unspecified),14µM*,-14%,-18%,5%,-1%[11.6 µM],.
CCOC(=O)/C=C/C(=O)N1CCc2ccccc21,?,-5%,-2%,9%,-10%,30%
CCOC(=O)COc1ccc2nsnc2c1Cl,6%,-28%,5%,-18%,-5%,1%
COc1ccc(-n2nnnc2SCC(=O)Nc2ccc3c(c2)OCCO3)cc1OC,50µM*,-6%,-3%,?,-19%,-1%
O=C1CCC[C@@H]2CC(N(Cc3cc4ccccc4s3)c3ccccc3)C[C@@H]3CCN1[C@H]23 (stereo partly specified),15%,0%,-16%,.,.,.
Cc1ccc(S(=O)(=O)c2ccc([N+](=O)[O-])o2)cc1,18µM*,-12%,6%,9%,14µM*,.
CC(=O)OCC(NC(=O)C(COCc1ccccc1)NC(=O)OC(C)(C)C)C1OC(n2ccc(=O)[nH]c2=O)C(OC(C)=O)C1OC(C)=O (stereo unspecified),-2%,-2%,1%,.,.,.
Fc1cccc(Cl)c1CNc1n[nH]c(-c2ccco2)n1,32%,-10%,-9%,-16%,.,28%

# High-throughput results deposited in PubChem by National Center for Advancing Translational Sciences (NCATS).
